These results are taken from PubChem BioAssay AID720708 (National Center for Advancing Translational Sciences (NCATS), 2013).

The campaign covered roughly 360,000 compounds. About 660 (0.18%) were called active. Roughly 2% stayed inconclusive and do not appear here. This is one part of a sample in which actives are shown more often than they occur. Calls come from the whole dose curve; as a rule, active = well fitted inhibition curve with a large enough effect; inconclusive = small, poorly fitted or top-dose-only effect; inactive = no such curve, though single readings can be large or run the other way.
% is set by controls: 0 for no effect and ±100 for the full control effect; potency is the fitted concentration of half-maximal effect.

Rap guanine nucleotide exchange factor 4 (Homo sapiens), sequence (Q8WZA2 whole entry, looked up): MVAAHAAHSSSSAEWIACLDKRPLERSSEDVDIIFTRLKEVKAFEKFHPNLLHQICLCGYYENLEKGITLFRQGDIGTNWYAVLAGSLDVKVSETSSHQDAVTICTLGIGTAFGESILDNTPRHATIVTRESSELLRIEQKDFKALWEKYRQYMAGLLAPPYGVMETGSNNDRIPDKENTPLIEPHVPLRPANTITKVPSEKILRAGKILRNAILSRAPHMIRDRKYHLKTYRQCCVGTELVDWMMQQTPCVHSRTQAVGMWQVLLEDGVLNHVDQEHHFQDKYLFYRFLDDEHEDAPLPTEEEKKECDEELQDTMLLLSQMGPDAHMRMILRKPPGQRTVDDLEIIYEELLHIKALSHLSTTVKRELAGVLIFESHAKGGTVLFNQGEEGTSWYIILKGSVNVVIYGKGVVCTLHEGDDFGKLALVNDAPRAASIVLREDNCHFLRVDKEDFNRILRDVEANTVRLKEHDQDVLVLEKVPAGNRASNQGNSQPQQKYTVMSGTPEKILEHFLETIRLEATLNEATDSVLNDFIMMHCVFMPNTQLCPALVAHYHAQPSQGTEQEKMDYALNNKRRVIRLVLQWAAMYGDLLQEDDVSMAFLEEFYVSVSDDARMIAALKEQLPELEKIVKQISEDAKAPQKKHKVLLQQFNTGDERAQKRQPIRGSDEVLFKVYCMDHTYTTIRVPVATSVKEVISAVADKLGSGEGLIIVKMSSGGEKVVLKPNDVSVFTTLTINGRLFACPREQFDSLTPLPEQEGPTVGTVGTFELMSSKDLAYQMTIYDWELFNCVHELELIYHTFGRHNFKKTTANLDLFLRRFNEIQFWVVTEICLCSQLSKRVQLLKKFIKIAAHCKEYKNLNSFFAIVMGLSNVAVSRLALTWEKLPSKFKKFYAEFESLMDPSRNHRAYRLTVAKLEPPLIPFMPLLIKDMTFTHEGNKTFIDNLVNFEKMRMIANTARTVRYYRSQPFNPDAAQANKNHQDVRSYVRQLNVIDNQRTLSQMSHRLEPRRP

This experiment concerns the target Rap guanine nucleotide exchange factor 4 (Homo sapiens) (UniProt Q8WZA2). In words: qHTS for Antagonist of cAMP-regulated guanine nucleotide exchange factor 2 (EPAC2): primary screen. Note: nearly all actives have a fitted effect of over 45% in size. The settings on record: EPAC2 GEF exchange of Rap1B-BODIPY-GDP, fluorescence; series mostly up to 114 µM; activity, negative = inhibition: at the top concentration. From the text: In multi-cellular eukaryotic organisms, the effects of cAMP are transduced by two ubiquitously-expressed intracellular cAMP receptors, the classic protein kinase A/cAMP-dependent protein kinase (PKA/cAPK) and the more recently discovered exchange protein directly activated by cAMP/cAMP-regulated guanine nucleotide exchange factor (EPAC/cAMP-GEF). Both PKA and EPAC are ubiquitously expressed in all tissues, and an increase in intracellular cAMP levels will lead to the activation of both PKA and EPAC. Therefore, careful dissections of the individual role and relative contribution of EPAC and PKA within the overall cAMP signaling in various model systems are critical for further elucidating the mechanism of cAMP signaling. To date no EPAC-specific antagonists and agonist, as well as isoform-specific agonists have been reported, and developing EPAC-specific pharmacological probes to determine the physiological functions that EPAC play in the overall cAMP-mediated signaling remains a major challenge within the research field. Furthermore, identified regulators of EPAC may lead to new mechanism-based therapeutic strategies specifically targeting the EPAC / cAMP-signaling components as EPAC has been implicated to play important roles in major human pathological conditions such as diabetes, heart disease, and cancer.
This qHTS will be used to screen the Molecular Libraries Small Molecule Repository (MLSMR) as a concentration-titration series using the NCGC unique quantitative screening (qHTS) platform to find inhibitors for EPAC2. In addition, this assay will also be used as a counterscreen for the EPAC1 qHTS. This fluorescent based assay is developed and validated for EPAC2 that measures exchange using EPAC effector Rap1 complex with BODIPY-GDP, a GDP analog with a tethered fluorophores. Inhibitors are identified by monitoring the change in fluorescence signal as the exchanged free BODIPY-GDP has a reduced fluorescence compared to Rap1-bound BODIPY-GDP. Decrease in signal (inhibition) is the desired outcome for the EPAC2 antagonist while no activity in this assay is desired for the EPAC1 antagonist counterscreen.
NIH Chemical Genomics Center [NCGC]
NIH Molecular Libraries Probe Centers Network [MLPCN]
Assay Submitter (PI): Xiaodong Cheng, The University of Texas, Medical Branch
Briefly, three uL of reagents (100 nM EPAC2, 250 nM RAP1B-BODIPY-GDP, 50 uM GDP) were dispensed into a 1536-well Greiner black solid-bottom medium binding assay plate. Controls and test compounds (23 nL) were transferred to the plate via a Kalypsys pin tool equipped with a 1536-pin array. The plates were centrifuged at 1,000 rpm for 15 seconds followed by 5 minute incubation at room temperature. The assay plates were read at 5 minute intervals for 30 minutes in the ViewLux plate reader using 480nm excitation and 540nm emission filters. The results were normalized to the agonist positive control ATA and DMSO.
For `CC(c1ccccc1)(c1ccccc1)c1ccncc1`, the Potency was 35.5 µM (active).
Turning to `CCOP(=O)(OCC)C(NC(=O)c1ccc(C)cc1)C(Cl)(Cl)Cl` (stereo not given), the “activity, negative = inhibition” value was 8.74% (inactive).
Take `CCOP(=O)(OCC)C(Cc1ccccc1)N=C(c1ccccc1)c1ccccc1` (stereo not given): the Potency was 35.5 µM (active).
On to `CC(=O)N(C1=NCCCS1)c1ccccc1F`, for which the “activity, negative = inhibition” value was 9.69% (inactive).
For the compound `CCOC(=O)[C@]12Cc3ccccc3[C@H]1N(C1CCCCC1)C(=O)c1cc(OC)ccc12`, the Potency is 3.16 µM (active).
For the compound `COC(=O)N1C(c2ccccc2)C1c1ccccc1` (stereo not given), the Potency was 31.6 µM (active).
`CCOP(=O)(OCC)C(NC(=O)c1ccc(OC)cc1)C(Cl)(Cl)Cl` (stereo not given): the “activity, negative = inhibition” value is 2.33% (inactive).
Still for that read-out and setting: with `CN(c1ccccc1)c1ccc([N+](=O)[O-])c2nonc12` the figure was -14.7% (inactive); with `COC(=O)C1=C(c2cc3ccccc3s2)C[C@@H]2CC[C@H]1N2C(=O)NCc1cccc2ccccc12`, -8.1% (inactive).
Regarding `O=C(NC(c1ccc(Cl)cc1)P(=O)(Oc1ccccc1)Oc1ccccc1)OCc1ccccc1` (stereo not given), the “activity, negative = inhibition” value was 16.5% (inactive).
Still for that read-out and setting: the value for `CC1=CC(=Cc2sc3ccccc3[n+]2C)C=C(C)O1` was 3.92% (inactive).
On the same count and under the same terms, with `C[C@]12CC[C@H](O)C[C@H]1CC[C@@H]1C2CC[C@]2(C)[C@@H](C3=CC(=O)OC3)[C@@H](O)C[C@]12O` (stereo not given in full) the figure was -0.19% (inactive).
In the case of `Cn1c(O)c(C(=Nc2ccc(F)cc2)c2ccccc2)c(=O)n(C)c1=O`, the “activity, negative = inhibition” value was 13.4% (inactive).
Same read-out and setting: the value for `CCCC[N+]1(C)C2CC(OC(=O)C(CO)c3ccccc3)CC1C1OC12` (stereo not given) was -8.66% (inactive).
Same read-out and setting: with `COC(=O)C(c1ccccc1)N1CCCCCC1` (stereo not given) the figure was 12.7% (inactive); with `O=C(OCCN1CCOCC1)C1(c2ccccc2)CCCC1`, -2.62% (inactive).
Take `O=C(CN1CCCCC1)Nc1ccc(Br)cc1C(=O)c1ccccc1Cl`: the “activity, negative = inhibition” value was -0.013% (inactive).
On the same count and under the same terms, the value for `ClC(Cl)(Cl)c1ccccc1` was -7.81% (inactive).
The same measure, in the same setting: with `Oc1cc2c(cc1CN1CCN(c3ccccc3)CC1)OCO2` the figure was 1.4% (inactive); with `Cc1ccc(-n2c(O)c(C=NCC3CCCO3)c(=O)[nH]c2=O)c(C)c1` (stereo not given), -6.22% (inactive).
